Compound activity: PubChem BioAssay, National Center for Advancing Translational Sciences (NCATS)
HCV inh – HCV inhibition | Huh7.5.1 HCVcc-Cre infection, luciferase reporter, 44 h | Potency, µM (titrated, usually from 41.8 µM), inactives show top-dose activity change, negative = inhibition, most hits filed as inhibitors | actives 3.4% (n = 340,000) | AID 651820; active = well fitted inhibition curve with a large enough effect; inconclusive = small, poorly fitted or top-dose-only effect, or another doubt; inactive = no such curve, though single readings can be large or run the other way; note: potency is the fitted concentration of half-maximal effect
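Antiviral activity was scored by luciferase reporter output from cells infected with HCVcc-Cre (~0.5 moi) in presence of compound, 44 h infection period, cells seeded 1,000/well 4 h prior.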
Vaccinia Venus – inhibitors of vaccinia virus (Venus reporter); Vaccinia virus Venus reporter expression, fluorescence; Potency, µM (series often up to 36.5 µM), inactives show top-dose activity change, negative = inhibition, actives largely listed as inhibitors; actives 0.46% (n = 330,000); calls by dose curve; tested in A549 cells; note: potency is the fitted concentration of half-maximal effect; nearly all actives have a fitted effect of over 30% in size
LASV entry inh – blocks Lassa virus binding to or entry into cells. Lassa virus pseudotype entry inhibition, cell reporter. actives 1.2% (n = 300,000). Potency, µM (doses to about 37.9 µM), without a hit: at the highest dose activity change, negative = inhibition, actives largely listed as inhibitors; calls by dose curve; tested in HEK293 cells; note: potency is the fitted concentration of half-maximal effect; nearly all actives have a fitted effect of over 50% in size
MARV entry inh – Marburg virus entry inhibition; Marburg virus pseudotyped entry inhibition, cell reporter; AID 540276; actives 1.8% (n = 300,000); Potency, µM (highest dose often 37.8 µM), for the others: at the top dose activity change, negative = inhibition, most hits filed as inhibitors; calls by dose curve; tested in HEK293 cells; note: potency is the fitted concentration of half-maximal effect
VACV mCherry inh – vaccinia inhibition (mCherry reporter); Vaccinia virus mCherry reporter infection, fluorescence; Potency, µM (highest dose often 36.5 µM), for inactives: at the highest dose activity change, negative = inhibition, hits mostly inhibitors; actives 0.63% (n = 310,000); AID 720579; calls by dose curve; tested in A549 cells; note: potency is the fitted concentration of half-maximal effect; nearly all actives have a fitted effect of over 35% in size
HCMV inh – blocks human cytomegalovirus replication | HFF cells, HCMV-luciferase reporter, 72 h; hits give low values | activity change, negative = inhibition, % at 57.5 µM | actives 4.5% (n = 410,000); in the data active = activity change below about -60%; inconclusive = no clear call, values can overlap the other calls; inactive = above about -39%
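Cell-based, HFFs, 1000 cells/well, 16 h 37C; cpds in DMSO + HCMV-luc, MOI 1 PFU/cell; 72 h 37C; OneGlo luminescence after 5 min RT; norm. to buffer vs Salinomycin 10uM.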
Starred values were filed as active, the others as inactive; i = inactive; ? = inconclusive; / = no result shown; ! = repeats disagree; [ ] = another dose, or the depositor's remark. Rows were chosen to be rich in hits. Some 7.8% of all compounds tested hit in one or more screens of this group. % is set by controls: 0 for no effect and ±100 for the full control effect.

SMILES	HCV inh	Vaccinia Venus	LASV entry inh	MARV entry inh	VACV mCherry inh	HCMV inh
CCCCOC(=O)Cn1c(-c2ccccc2)nc2ccccc2c1=O	-2.4%	-11.5%	8.7%	-6.9%	i	-76.3*
Cc1cccc2nc(-c3cccnc3)c(Nc3ccc(C(C)C)cc3)n12	/	?	?	?	?	-83.0*
COC(=O)C1=C(C)N(Cc2ccc(Cl)cc2)C(=S)NC1c1ccc(OC)cc1 (stereo not given)	/	/	/	/	/	-11.6
Cc1ccc(NC(=O)c2oc3c(c2C)-c2[nH]ncc2CC3)c(Cl)c1	/	-2.9%	-0.3%[46.1 µM]	-17.7%[46.1 µM]	-9.9%	278.8
CC(=O)Nc1ccc(CC(=O)NCCC(c2ccccc2)c2ccccc2)cc1	?	-19.0%	0.891µM*	?	-26.7%	-19.9
Cc1ccc(C(=O)N(CCN2CCCCC2)CC2CCCN(C3CCCC3)C2)s1 (stereo not given)	/	-13.8%	?	8.91µM*	-7.3%	-8.1
O=C(Nc1cccc(C2=NCCN2)c1)Nc1cccc(C2=NCCN2)c1	-60.2%	?	/	/	-22.0%	-80.6*
OCC1(Cc2ccccc2C(F)(F)F)CCN(Cc2ccc3c(c2)CCO3)CC1	9.4%	-12.6%	-5.3%[46.1 µM]	?	-8.9%	-75.7*
CCN(CC)CCCNC(=O)CN1C(=O)COc2ccc(S(=O)(=O)N3CCC(C)CC3)cc21	/	-0.9%	3.6%[46.1 µM]	-6.0%[46.1 µM]	-6.4%	3.8
C=C1C(O)[C@@H]2O[C@]3(CC[C@H](/C=C/C(C)[C@@H]4CC(C)=CC5(O[C@H](C[C@@](C)(O)C(=O)O)CCC5O)O4)O3)CC[C@H]2O[C@@H]1C(O)CC(C)[C@H]1OC2(CCCCO2)CCC1C (stereo not given in full)	?	0.316µM*	/	/	-22.8%	/
O=C(Oc1c(Cl)cc(Cl)c2cccnc12)N1CCCCC1	-25.0%	/	1.4%	0.3%	/	1.9
COc1ccccc1NCCC(=O)OCC(=O)NC1CC1	1.1%	/	/	/	/	-83.1*
COc1ccc(Br)cc1C(=O)Nc1ccc(O)cc1	3.98µM*	-2.8%	-10.2%	25.3%	-11.8%	-5.7
Cc1ccc(NC(=O)CN2CCCC2c2cccs2)cc1S(=O)(=O)N1CCCCC1 (stereo not given)	7.94µM*	/	/	/	/	-63.4*
CCC(C)Sc1ccc(-c2nc3cc(C)ccn3c2NC2CCCCC2)cc1 (stereo not given)	?	?	/	/	-23.1%	-102.5*!
CCC(C(=O)NCc1cccc(C)c1)n1nc(C)c2c(C)n(-c3ccccc3)nc2c1=O (stereo not given)	12.6µM*	/	/	/	/	?
O=C(c1ccccc1Oc1ccc(C(F)(F)F)cc1[N+](=O)[O-])N1CCOCC1	5.5%	/	3.7%	-7.9%	/	-31.2
CC1CCc2c(sc3nnn(CCCCOc4ccc(Cl)cc4)c(=O)c23)C1 (stereo not given)	/	-5.8%	?	7.6%[46.1 µM]	-4.5%	17.9
CCOc1ccc(C2CC(=O)NC(NC(=O)c3cccc(Cl)c3)=N2)cc1 (stereo not given)	/	-23.0%	?	/	-14.6%	93.2
C#CC(=O)N(c1ccc(OC)c(OC)c1)C(C(=O)NC1CCCC1)c1cccs1 (stereo not given)	0.316µM*	?	7.94µM*	3.55µM*	?	-99.4*
CC1CCc2sc(C(=O)N(C)CC(=O)Nc3ccc(N4CCOCC4)cc3)cc2C1 (stereo not given)	0.1%	-10.3%	-5.5%	-2.6%	-17.5%	-68.4*
Fc1ccc(-c2noc3ncnc(NCCc4ccccc4)c23)cc1	/	-3.2%	2.2%[46.1 µM]	/	-5.4%	?
Cc1ncc2c(c1CNC(=O)c1ccc3c(c1)OCO3)CCN(C(=O)c1cccc(-n3cccn3)c1)C2	/	-2.5%	/	/	-8.1%	/
COc1cc(NC(=O)c2cc(Cl)c(OC)c(Cl)c2)ccc1NC(=O)c1cc2ccccc2o1	/	-6.2%	-10.0%[46.1 µM]	/	-3.3%	26.0
O=c1[nH]c(-c2ccccc2)cn1C1CCN(Cc2ccc(-c3nc4ccccc4nc3-c3ccccc3)cc2)CC1	/	/	/	/	/	118.0
SMILES	HCV inh	Vaccinia Venus	LASV entry inh	MARV entry inh	VACV mCherry inh	HCMV inh
CCc1c(C)sc2nc(C(C)C)nc(SCC(=O)N3CCc4ccccc4C3)c12	?	29.2%	20.6µM*	?	28.8%	-90.3*
CNC(=O)COc1ccccc1C(=O)Nc1ccccc1	/	-8.9%	/	/	0.2%	/
COc1ccc(CNC(=O)CSc2n[nH]c(-c3ccc(OC)cc3)n2)cc1	/	-29.3%	?	/	?	-29.1
CC(=O)c1cccc(NC(=O)c2cc(-c3ccncc3)nc3ccccc23)c1	?	/	/	/	/	4.9
CCOc1ccc(C(CC(=O)O)NC(=O)c2ccco2)cc1OC (stereo not given)	12.5%	-12.7%	15.9%	13.7%	-15.6%[1.46 µM]	-100.5*
CCCCCn1c(N)c(-c2nc3ccccc3s2)c2c([N+](=O)[O-])nn(CC)c(=O)c21	11.2µM*	/	10.8%	2.91µM*	/	-6.3
CCCCc1ccc(NC(=O)c2ccc(NS(C)(=O)=O)cc2)cc1	?	-9.3%	?	6.2%	i	33.3
CC(C)(C)OC(=O)/C=C/[C@@H]1Cc2cc(C(F)(F)F)ccc2N1	/	/	/	/	/	14.0
CC(=O)OC[C@H]1O[C@H](C#CC(C)(C)C)C=C[C@@H]1OC(C)=O	/	/	/	16.1%[14.2 µM]	/	/
CN1C(=O)C(C2(O)C(=O)Nc3ccccc32)c2ccccc21 (stereo not given)	/	/	/	/	/	3.7
CCc1cccc2c(C(=O)COC(=O)c3ccc([N+](=O)[O-])s3)c[nH]c12	28.2µM*	/	-11.6%	2.8%	/	61.0
COc1ccc(/C=C/c2c([N+](=O)[O-])c(=O)n(C)c(=O)n2C)cc1OC	-9.1%	-1.7%	12.7%	?	-5.0%	-32.8
Nc1ncnc2nc[nH]c12	-20.9%	2.1%	/	/	-2.5%	?
Fc1cccc(NC(=S)N2CCN(c3ccccn3)CC2)c1	-30.8%	-17.5%	12.6µM*	-6.8%	-6.9%	-3.1
CCCCC(=O)NC(c1ccc([N+](=O)[O-])cc1)c1c(O)ccc2ccccc12 (stereo not given)	?	?	?	?	?	-98.8*
CCOC(=O)Cn1c(-c2ccccc2)nc2ccccc2c1=O	4.5%	-15.8%	28.1%	5.6%	-8.6%	-94.7*
CCCCNc1c2c(nc3c(-c4ccccc4)c(C)nn13)CCC2	-20.0%	/	2.6%	0.3%	/	-2.1
